Bioassay records as filed in PubChem BioAssay.
GC-B act = GC-B (human) receptor activation; P20594; HEK293-GC-B cells, CNP EC30, cGMP TR-FRET; 0% at EC30 CNP, 100% saturating CNP; activation, % at 10 µM; actives 0.11% (n = 370,000); AID 1920062;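 active = activation at 10 µM reaching about 35% in either raw or pattern-adjusted values, limit read from the data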
NPR1 activator = GC-A (human) enzyme activation. activation, % at 10 µM. AID 1671463. P16066. HEK293 GC-A cells, cGMP TR-FRET, EC30 ANP; 0% at EC30 ANP, 100% saturating ANP. actives 0.14% (n = 370,000); in the data active = activation above about 40%
HDAC3 inhib = blocks human histone deacetylase 3 | recombinant HDAC3, fluorogenic peptide/trypsin coupled, fluorescence | O15379 | actives 0.15% (n = 320,000) | inhibition, % at 8.3 µM | AID 2718; in the data active = inhibition above about 26%, passing the limit was not always enough
ALR inh = human ALR oxidase inhibition via reduced H2O2 | purified ALR, DTT oxidation, H2O2 HRP-luminol luminescence | inhibition, % (concentration not given with the values) | P55789 | actives 3.8% (n = 290,000);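 active = mean replicate inhibition above about 79%, with every replicate also reaching it, limit read from the data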
* marks the source's active call; other numbers are inactive results; ? = inconclusive; nt = not tested or not shown. Shown is part of a subset that was picked to be rich in hits.

SMILES	GC-B act	NPR1 activator	HDAC3 inhib	ALR inh
CC(=O)Nc1cccc(N=NN2CCCCC2)c1	-2	5	7	88*
CC(C)CCOC(=O)C1C(c2ccccc2)C(C(=O)O)C1c1ccccc1 (centres undefined)	5	1	-1	2
S=c1[nH]nc(-c2cccc(Cl)c2)n1/N=C/c1ccco1	nt	nt	-1	97*
O=C(CN1CCCc2ccccc21)N/N=C/c1ccccc1	-3	0	-2	23
Cc1ccc(S(=O)(=O)NC(Cc2ccccc2)C(=O)NN)cc1 (centres undefined)	0	-1	-3	-7
O=C(Oc1oc(-c2ccco2)nc1C=Nc1ccc(Cl)cc1)c1ccco1	1	44*	?	13
CC(C)[C@H](NC(=O)c1ccccc1)C(=O)OCC(=O)c1ccccc1F	2	4	7	88*
CCC1Sc2ccc(S(=O)(=O)CCC(=O)Nc3ccc(OC(F)(F)F)cc3)cc2NC1=O (centres undefined)	-7	-12	-3	-6
Cc1ccc2c(c1)c1c(n2CC(O)CN2CCOCC2)CCCC1 (centres undefined)	nt	nt	-8	9
O=c1[nH]c(N/N=C/c2ccc(O)cc2)nc2ccccc12	-15	-7	5	95*
CCOc1cccc(/C=N\NC(=O)c2cnccn2)c1O	-3	5	nt	nt
O=Cc1[nH]c2ccccc2c1N(C(=O)CCl)c1ccc([N+](=O)[O-])cc1	-12	-24	1	99*
CCN(CC)C(=O)c1cnn(-c2ccccc2)c1NC(=O)c1ccccc1F	-3	1	-1	nt
Cc1ccccc1SCC(=O)OCC(=O)Nc1ccc(N(C)C)cc1	-3	2	4	99*
COc1ccc(-c2[nH]ncc2CNCCn2cccn2)c(F)c1	0	-3	nt	nt
CCOC(CNc1ncnc2sc(-c3ccccc3)cc12)OCC	6	7	-2	97*
COc1ccc(S(=O)(=O)/N=C2/NC(=O)/C(=C/c3ccco3)S2)cc1	3	1	-6	99*
O=C(Nc1ccccc1)Nc1cccc2ccccc12	0	1	5	-3
CCOC(=O)c1[nH]c(C)c(C(=O)NC2CCCC2)c1C	56*	3	-5	-1
Cc1nn(CCc2n[nH]c(=S)n2-c2cccc(Cl)c2)c(C)c1[N+](=O)[O-]	-2	0	0	44
Cc1cc(NC(=O)CN2C(=O)CC(c3ccco3)Sc3ccccc32)no1 (centres undefined)	nt	nt	41*	1
O=C1ON=C(c2ccccc2)/C1=C\c1ccco1	42*	27	-1	nt
CC1CCCC(C)N1c1nnc(N)s1 (centres undefined)	1	3	1	95*
COc1ccc(-c2csc(NC(C)c3nc4cc(C(=O)NCCCO)ccc4n3Cc3ccc(C)cc3)n2)cc1 (centres undefined)	47*	35	9	4
O=C(Nc1cscc1S(=O)(=O)c1ccccc1)c1ccccc1Cl	-1	0	-8	-24
SMILES	GC-B act	NPR1 activator	HDAC3 inhib	ALR inh
CC[C@@H]1[C@H]2CCCC(=O)N3CC[C@@H](C[C@@H]1Nc1ccccc1)[C@@H]23	6	-2	0	99*
Cn1nc(-c2ccccc2)c2ncc(C(F)(F)F)cc21	nt	nt	-7	1
COc1cc(/C=N/NC(=O)c2cc3ccccc3[nH]2)ccc1O	-9	-9	4	100*
CCC(=O)N1CCc2cc(S(=O)(=O)NCCC(=O)N3CCN(c4cccc(C)c4)C(C)C3)ccc21 (centres undefined)	-6	-7	2	98*
CC(C)(C)CC(C)(C)Nc1c(-c2ccc(O)cc2)nc2cnccn12	1	5	-7	100*
NS(=O)(=O)c1ccc(S(=O)(=O)NCCc2ccccc2)cc1	0	-3	1	-11
COc1ccccc1CNC(=O)CS(=O)Cc1nc(-c2ccccc2C)oc1C (centres undefined)	-3	-2	-4	99*
CCOc1ccc(N2C(=O)Nc3ccccc3C2(O)C(=O)NCc2ccccc2)cc1 (centres undefined)	8	4	2	92*
O=C(O)CCCC(=O)N1N=C(c2c(-c3ccccc3)c3cc(Cl)ccc3[nH]c2=O)CC1c1cccs1 (centres undefined)	4	-1	-7	87*
CNC(=S)NNc1nncc2ccccc12	-5	-8	?	106*
O=C(NCCCn1ccnc1)c1ccc(-c2cccc(C(F)(F)F)c2)o1	-1	0	4	-53
O=C1CSC(c2cccnc2)N1c1ccc(F)cc1 (centres undefined)	6	0	5	99*
Cc1nnc2sc(SCc3ccc(Br)cc3)nn2c1=O	-3	-2	-14	49
CC(C)c1ccc(N(CC(=O)NC2CCCC2)C(=O)CCC(=O)Nc2nccs2)cc1	-4	2	2	0
CC(=O)N(C(C)=O)n1c(C)nc2sc3c(c2c1=O)CCCC3	2	1	1	97*
